# Data published in the supplement of paper PMC8728848.
# This is one part of a sample in which the strongest signals are shown more often than they occur.
# B1: Langerin K299A/K313A (Homo sapiens), Q9UJ71 (protein)
# chain: STLNAQIPELKSDLEKASALNTKIRALQGSLENMSKLLKRQNDILQVVSQGWKYFKGNFYYFSLIPKTWYSAEQFCVSRNSHLTSVTSESEQEFLYKTAGGLIYWIGLTKAGMEGDWSWVDDTPFNKVQSARFWIPGEPNNAGNNEHCGNIAAPSLQAWNDAPCDATFLFICKRPYVPSEP
# Columns and labels:
# Experiment in all cases: glycan array binding signal (z-score within array); higher = stronger binding
# Details in all cases: glycan notation: IUPAC condensed, linker removed
# [1] = molecular target: Fuc(a1-2)Gal(b1-3)GlcNAc(b1-3)[Neu5Ac(a2-6)Gal(b1-4)GlcNAc(b1-6)]Gal(b1-4)Glc
# Outline: (§1)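 Arrays were curated from the Consortium for Functional Glycomics database, 3228 in total, and kept only where the protein sequence was available. Binding is expressed as a within-array Z-score. This score was averaged across arrays of the same protein sequence at different concentrations or buffers and across linkers, and negative values can be read as non-binding.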
# [2] = molecular target: Fuc(a1-2)Gal(b1-4)GlcNAc(b1-2)Man
# Outline: as §1
# [3] = molecular target: Fuc(a1-2)Gal(b1-4)GlcNAc(b1-2)[Fuc(a1-2)Gal(b1-4)GlcNAc(b1-4)]Man(a1-3)[Fuc(a1-2)Gal(b1-4)GlcNAc(b1-2)Man(a1-6)]Man(b1-4)GlcNAc(b1-4)GlcNAc
# Outline: as §1
# [4] = molecular target: Fuc(a1-2)Gal(b1-4)GlcNAc(b1-3)Gal(b1-4)GlcNAc(b1-3)Gal(b1-4)GlcNAc
# Outline: as §1
# [5] = molecular target: Fuc(a1-2)[Gal(a1-3)]Gal(b1-3)GalNAc(b1-3)Gal(a1-4)Gal(b1-4)Glc
# Outline: as §1
# [6] = molecular target: Fuc(a1-3)[Gal(b1-4)]Glc6S
# Outline: as §1
# [7] = molecular target: Fuc(a1-3)[Gal(b1-4)]GlcNAc(b1-2)Man(a1-3)[Fuc(a1-3)[Gal(b1-4)]GlcNAc(b1-2)Man(a1-6)]Man(b1-4)GlcNAc(b1-4)GlcNAc
# Outline: as §1
# [8] = molecular target: Fuc(a1-3)[Gal(b1-4)]GlcNAc(b1-3)Gal(b1-3)[Fuc(a1-4)]GlcNAc
# Outline: as §1
# [9] = molecular target: Fuc(a1-3)[Gal(b1-4)]GlcNAc(b1-3)Gal(b1-4)[Fuc(a1-3)]GlcNAc
# Outline: as §1
# [10] = molecular target: Fuc(a1-3)[Gal(b1-4)]GlcNAc(b1-3)GalNAc
# Outline: as §1
# [11] = molecular target: Gal(a1-3)Gal
# Outline: as §1
# [12] = molecular target: Gal(a1-3)Gal(b1-3)GlcNAc(b1-2)Man(a1-3)[Gal(a1-3)Gal(b1-3)GlcNAc(b1-2)Man(a1-6)]Man(b1-4)GlcNAc(b1-4)GlcNAc
# Outline: as §1
# [13] = molecular target: Gal(a1-3)Gal(b1-4)[Fuc(a1-3)]GlcNAc(b1-2)Man(a1-3)[Gal(a1-3)Gal(b1-4)[Fuc(a1-3)]GlcNAc(b1-2)Man(a1-6)]Man(b1-4)GlcNAc(b1-4)GlcNAc
# Outline: as §1
# [14] = molecular target: Gal(a1-4)Gal(b1-4)GlcNAc
# Outline: as §1
# [15] = molecular target: Gal(b1-3)GalNAc(b1-3)Gal(a1-4)Gal(b1-4)Glc
# Outline: as §1
# [16] = molecular target: Gal(b1-3)GlcNAc(a1-3)Gal(b1-4)GlcNAc
# Outline: as §1
# [17] = molecular target: Gal(b1-3)GlcNAc(b1-3)GalNAc
# Outline: as §1
# [18] = molecular target: Gal(b1-3)[Fuc(a1-4)]GlcNAc(b1-2)Man(a1-3)[Gal(b1-3)[Fuc(a1-4)]GlcNAc(b1-2)Man(a1-6)]Man(b1-4)GlcNAc(b1-4)[Fuc(a1-6)]GlcNAc
# Outline: as §1
# [19] = molecular target: Gal(b1-3)[Neu5Ac(a2-6)]GalNAc
# Outline: as §1
# [20] = molecular target: Gal(b1-4)GlcNAc(b1-2)[Gal(b1-4)GlcNAc(b1-4)]Man(a1-3)[GlcNAc(b1-4)][Gal(b1-4)GlcNAc(b1-2)Man(a1-6)]Man(b1-4)GlcNAc(b1-4)GlcNAc
# Outline: as §1
# [21] = molecular target: Gal(b1-4)GlcNAc(b1-3)Gal(b1-4)Glc
# Outline: as §1
# [22] = molecular target: Gal(b1-4)GlcNAc(b1-3)Gal(b1-4)GlcNAc(b1-2)Man(a1-3)[Gal(b1-4)GlcNAc(b1-3)Gal(b1-4)GlcNAc(b1-2)Man(a1-6)]Man(b1-4)GlcNAc(b1-4)GlcNAc
# Outline: as §1
# [23] = molecular target: Gal(b1-4)GlcNAc(b1-3)Gal(b1-4)GlcNAc(b1-3)Gal(b1-4)GlcNAc(b1-3)Gal(b1-4)GlcNAc(b1-2)Man(a1-3)[Gal(b1-4)GlcNAc(b1-3)Gal(b1-4)GlcNAc(b1-3)Gal(b1-4)GlcNAc(b1-3)Gal(b1-4)GlcNAc(b1-2)Man(a1-6)]Man(b1-4)GlcNAc(b1-4)[Fuc(a1-6)]GlcNAc
# Outline: as §1
# [24] = molecular target: Gal(b1-4)GlcNAc(b1-3)Gal(b1-4)GlcNAc(b1-3)Gal(b1-4)GlcNAc(b1-3)Gal(b1-4)GlcNAc(b1-2)[Gal(b1-4)GlcNAc(b1-3)Gal(b1-4)GlcNAc(b1-3)Gal(b1-4)GlcNAc(b1-3)Gal(b1-4)GlcNAc(b1-6)]Man(a1-6)[Gal(b1-4)GlcNAc(b1-3)Gal(b1-4)GlcNAc(b1-3)Gal(b1-4)GlcNAc(b1-3)Gal(b1-4)GlcNAc(b1-2)Man(a1-3)]Man(b1-4)GlcNAc(b1-4)[Fuc(a1-6)]GlcNAc
# Outline: as §1
# [25] = molecular target: Gal3S(b1-4)Glc6S
# Outline: as §1
# [26] = molecular target: Gal3S(b1-4)[Fuc(a1-3)]Glc6S
# Outline: as §1
# [27] = molecular target: Gal6S(b1-3)GlcNAc
# Outline: as §1
# [28] = molecular target: GalNAc(a1-3)GalNAc(b1-3)Gal(a1-4)Gal(b1-4)Glc
# Outline: as §1
# [29] = molecular target: GalNAc(b1-3)Gal(a1-6)Gal(b1-4)Glc
# Outline: as §1
# [30] = molecular target: GalNAc3S(b1-4)[Fuc(a1-3)]GlcNAc
# Outline: as §1
# [31] = molecular target: Glc(a1-4)Glc
# Outline: as §1
# [32] = molecular target: GlcA(b1-3)Gal
# Outline: as §1
# [33] = molecular target: GlcNAc(b1-2)Gal(b1-3)GalNAc
# Outline: as §1
# [34] = molecular target: GlcNAc(b1-3)Gal(b1-4)GlcNAc(b1-2)Man(a1-3)[GlcNAc(b1-3)Gal(b1-4)GlcNAc(b1-2)Man(a1-6)]Man(b1-4)GlcNAc(b1-4)GlcNAc
# Outline: as §1
# [35] = molecular target: GlcNAc(b1-3)Gal(b1-4)GlcNAc(b1-2)[GlcNAc(b1-3)Gal(b1-4)GlcNAc(b1-6)]Man(a1-6)[GlcNAc(b1-3)Gal(b1-4)GlcNAc(b1-2)Man(a1-3)]Man(b1-4)GlcNAc(b1-4)GlcNAc
# Outline: as §1
# [36] = molecular target: GlcNAc(b1-3)Gal(b1-4)GlcNAc(b1-3)Gal(b1-4)GlcNAc(b1-2)Man(a1-3)[GlcNAc(b1-3)Gal(b1-4)GlcNAc(b1-3)Gal(b1-4)GlcNAc(b1-2)Man(a1-6)]Man(b1-4)GlcNAc(b1-4)GlcNAc
# Outline: as §1
# [37] = molecular target: GlcNAc(b1-3)Gal(b1-4)GlcNAc(b1-3)Gal(b1-4)GlcNAc(b1-3)Gal(b1-4)GlcNAc(b1-2)Man(a1-3)[GlcNAc(b1-3)Gal(b1-4)GlcNAc(b1-3)Gal(b1-4)GlcNAc(b1-3)Gal(b1-4)GlcNAc(b1-2)Man(a1-6)]Man(b1-4)GlcNAc(b1-4)[Fuc(a1-6)]GlcNAc
# Outline: as §1
# [38] = molecular target: GlcNAc(b1-3)Gal(b1-4)GlcNAc(b1-3)Gal(b1-4)GlcNAc(b1-3)Gal(b1-4)GlcNAc(b1-3)Gal(b1-4)GlcNAc(b1-2)Man(a1-3)[GlcNAc(b1-3)Gal(b1-4)GlcNAc(b1-3)Gal(b1-4)GlcNAc(b1-3)Gal(b1-4)GlcNAc(b1-3)Gal(b1-4)GlcNAc(b1-2)Man(a1-6)]Man(b1-4)GlcNAc(b1-4)GlcNAc
# Outline: as §1
# [39] = molecular target: GlcNAc(b1-3)Gal(b1-4)GlcNAc(b1-6)[GlcNAc(b1-3)Gal(b1-3)]GalNAc
# Outline: as §1
# [40] = molecular target: GlcNAc(b1-4)Gal(b1-4)GlcNAc
# Outline: as §1
# [41] = molecular target: Kdn(a2-6)Gal(b1-4)GlcNAc
# Outline: as §1
# [42] = molecular target: Man(a1-2)Man(a1-3)Man
# Outline: as §1
# [43] = molecular target: Man(a1-3)[Man(a1-6)]Man(a1-6)[Man(a1-3)]Man(b1-4)GlcNAc(b1-4)GlcNAc
# Outline: as §1
# [44] = molecular target: Neu5Ac(a2-3)Gal(b1-3)GlcNAc6S
# Outline: as §1
# [45] = molecular target: Neu5Ac(a2-3)Gal(b1-4)GlcNAc(b1-3)Gal(b1-4)GlcNAc(b1-3)Gal(b1-4)GlcNAc
# Outline: as §1
# [46] = molecular target: Neu5Ac(a2-3)Gal(b1-4)[Fuc(a1-3)]GlcNAc(b1-3)GalNAc
# Outline: as §1
# [47] = molecular target: Neu5Ac(a2-3)Gal(b1-4)[Fuc(a1-3)]GlcNAc6S
# Outline: as §1
# [48] = molecular target: Neu5Ac(a2-3)[GalNAc(b1-4)]Gal(b1-4)GlcNAc
# Outline: as §1
# [49] = molecular target: Neu5Ac(a2-3)[GalNAc(b1-4)]Gal(b1-4)GlcNAc(b1-3)GalNAc
# Outline: as §1
# [50] = molecular target: Neu5Ac(a2-6)Gal
# Outline: as §1
# [51] = molecular target: Neu5Ac(a2-6)Gal(b1-3)GlcNAc(b1-3)[Gal(b1-4)GlcNAc(b1-6)]Gal(b1-4)Glc
# Outline: as §1
# [52] = molecular target: Neu5Ac(a2-6)Gal(b1-4)GlcNAc(b1-2)Man(a1-3)[Neu5Ac(a2-6)Gal(b1-4)GlcNAc(b1-2)Man(a1-6)]Man(b1-4)GlcNAc(b1-4)[Fuc(a1-6)]GlcNAc
# Outline: as §1
# [53] = molecular target: Neu5Ac(a2-6)GalNAc
# Outline: as §1
# [54] = molecular target: Neu5Ac(b2-6)GalNAc
# Outline: as §1
binder,measurement,setting,value
B1,glycan array binding signal (z-score),[1],0.388
same,glycan array binding signal (z-score),[2],-0.127
same,glycan array binding signal (z-score),[3],2.71
same,glycan array binding signal (z-score),[4],0.332
same,glycan array binding signal (z-score),[5],-0.015
same,glycan array binding signal (z-score),[6],3.28
same,glycan array binding signal (z-score),[7],0.222
same,glycan array binding signal (z-score),[8],0.313
same,glycan array binding signal (z-score),[9],0.842
same,glycan array binding signal (z-score),[10],-0.202
same,glycan array binding signal (z-score),[11],-0.327
same,glycan array binding signal (z-score),[12],1.22
same,glycan array binding signal (z-score),[13],0.892
same,glycan array binding signal (z-score),[14],-0.009
same,glycan array binding signal (z-score),[15],-0.916
same,glycan array binding signal (z-score),[16],-0.826
same,glycan array binding signal (z-score),[17],0
same,glycan array binding signal (z-score),[18],1.85
same,glycan array binding signal (z-score),[19],0.445
same,glycan array binding signal (z-score),[20],-0.95
same,glycan array binding signal (z-score),[21],-0.709
same,glycan array binding signal (z-score),[22],3.14
same,glycan array binding signal (z-score),[23],3.97
same,glycan array binding signal (z-score),[24],3.09
same,glycan array binding signal (z-score),[25],-0.193
same,glycan array binding signal (z-score),[26],5.35
same,glycan array binding signal (z-score),[27],-0.241
same,glycan array binding signal (z-score),[28],0.162
same,glycan array binding signal (z-score),[29],0.155
same,glycan array binding signal (z-score),[30],-1
same,glycan array binding signal (z-score),[31],-0.103
same,glycan array binding signal (z-score),[32],-0.832
same,glycan array binding signal (z-score),[33],0.486
same,glycan array binding signal (z-score),[34],0.619
same,glycan array binding signal (z-score),[35],3.64
same,glycan array binding signal (z-score),[36],0.828
same,glycan array binding signal (z-score),[37],5.83
same,glycan array binding signal (z-score),[38],2.75
same,glycan array binding signal (z-score),[39],-0.82
same,glycan array binding signal (z-score),[40],-0.886
same,glycan array binding signal (z-score),[41],0.407
same,glycan array binding signal (z-score),[42],-1.07
same,glycan array binding signal (z-score),[43],-0.582
same,glycan array binding signal (z-score),[44],-0.784
same,glycan array binding signal (z-score),[45],0.361
same,glycan array binding signal (z-score),[46],3.01
same,glycan array binding signal (z-score),[47],0.192
same,glycan array binding signal (z-score),[48],-0.463
same,glycan array binding signal (z-score),[49],0.982
same,glycan array binding signal (z-score),[50],0.01
same,glycan array binding signal (z-score),[51],0.329
same,glycan array binding signal (z-score),[52],3.07
same,glycan array binding signal (z-score),[53],-0.621
same,glycan array binding signal (z-score),[54],-0.61
